{
  "source": "PubChem BioAssay (NCI)",
  "note": "This is part of a sample that, as a whole, favours compounds with a hit. Of some 79,000 tested, about 15% had one in any assay. Activity calls are given as the source filed them. Rule as the data show it: active = growth inhibition above about 70%; inactive = the rest.",
  "data": [
    {"test": "NCI Yeast Anticancer Drug Screen. Data for the bub3 strain (AID 167)", "details": "S. cerevisiae bub3 mutant strain, at 50.0 µM, stronger effect = higher value", "method_in_brief": "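Whole-cell yeast assay. The mutant strain was incubated with compounds, and growth inhibition was determined by comparison with vehicle-treated cells.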", "values": [
      {"smiles": "CCOP(=O)(OCC)/C(C#N)=C/c1ccc(Oc2ccccc2)cc1", "growth inhibition": "90.5% (active)"},
      {"smiles": "CC(=O)Nc1ccc(S(=O)(=O)/N=C2\\C=CC(=O)c3ccccc32)cc1", "growth inhibition": "71.7% (active)"},
      {"smiles": "CCCC#CCCOC(=O)c1cc([N+](=O)[O-])cc([N+](=O)[O-])c1", "growth inhibition": "99.4% (active)"},
      {"smiles": "COc1cccc2c1OC(c1ccc(Cl)cc1)C([N+](=O)[O-])=C2", "note": "(stereo not given)", "growth inhibition": "85.5% (active)"},
      {"smiles": "c1ccc(-n2c3ccccc3c3ccccc32)cc1", "growth inhibition": "88.2% (active)"},
      {"smiles": "CCOC(=O)C(NC(C)=O)[CH](c1ccccc1)[Sn]([c]1ccccc1)([c]1ccccc1)[c]1ccccc1", "note": "(stereo not given)", "growth inhibition": "96.2% (active)"},
      {"smiles": "C/C(CCn1[nH]c(=O)ccc1=O)=N\\Nc1ccc([N+](=O)[O-])cc1[N+](=O)[O-]", "growth inhibition": "25.9% (inactive)"},
      {"smiles": "N#CC(O)C(Br)(Br)Br", "note": "(stereo not given)", "growth inhibition": "84.7% (active)"},
      {"smiles": "COc1ccc(N)c([N+](=O)[O-])c1", "growth inhibition": "48.9% (inactive)"},
      {"smiles": "CC(C)O[C@H]1N(C2CC(N=[N+]=[N-])C(CO)O2)C(=O)NC(=O)[C@]1(C)Br", "note": "(stereo not given in full)", "growth inhibition": "90.5% (active)"},
      {"smiles": "COc1ccc(C(=O)C2C(=O)C(=O)OC2C2OC(=O)C(=O)C2C(=O)c2ccc(OC)cc2)cc1", "note": "(stereo not given)", "growth inhibition": "3.05% (inactive)"},
      {"smiles": "O=[N+]([O-])c1c(Cl)c(Cl)c(O)c(Cl)c1Cl", "growth inhibition": "78.2% (active)"},
      {"smiles": "Cc1ccc(C)c(NC(=O)CCC(=O)CC(=O)c2ccncc2)c1", "growth inhibition": "10.7% (inactive)"},
      {"smiles": "CC(C)CCCC(C)C1CCC2C3CC=C4CC(OC(=O)Nc5ccc(S(=O)(=O)c6ccc(F)cc6)cc5)CCC4(C)C3CCC12C", "note": "(stereo not given)", "growth inhibition": "96.7% (active)"},
      {"smiles": "COc1ccc(/C=C(/NC(=O)c2ccccc2)C(=O)Nc2ccccc2)cc1OC", "growth inhibition": "-8.25% (inactive)"},
      {"smiles": "C=C(Br)CN(CC(=C)Br)C(C)=O", "growth inhibition": "-1.4% (inactive)"},
      {"smiles": "CCN(C(C)=O)c1ccc2c(c1)Cc1ccccc1-2", "growth inhibition": "97.4% (active)"},
      {"smiles": "NN(c1ccccc1)c1cccc2ccccc12", "growth inhibition": "75.9% (active)"},
      {"smiles": "C#CCN1CCN(C(=S)N/N=C(\\C)c2ccccn2)CC1", "growth inhibition": "99.3% (active)"},
      {"smiles": "CC(C)OC(=O)C1C=CCc2c(O)ccc(O)c21", "note": "(stereo not given)", "growth inhibition": "52% (inactive)"},
      {"smiles": "CC(=O)C1C(=O)C=C(C)OC1=O", "note": "(stereo not given)", "growth inhibition": "28.9% (inactive)"},
      {"smiles": "CCOC(=O)c1[nH]n(-c2ccccc2)c(=O)c1/C=N/C(=S)N=Nc1c(O)[nH]c2ccccc12", "growth inhibition": "-15.8% (inactive)"},
      {"smiles": "N#Cc1c(Cl)nnc(-c2ccccc2)c1-c1ccccc1", "growth inhibition": "93.5% (active)"},
      {"smiles": "CC(=O)Oc1c(O)c2ccccc2c2ccccc12", "growth inhibition": "99.5% (active)"},
      {"smiles": "Cc1cccnc1NC(=S)Nc1ccccc1Cl", "growth inhibition": "91.8% (active)"},
      {"smiles": "CCOC(=O)/C(=C\\c1cccc(OC)c1)C(C)=O", "growth inhibition": "88.3% (active)"},
      {"smiles": "c1ccc(C(c2ccccc2)c2ccc3ccccc3n2)cc1", "growth inhibition": "61.4% (inactive)"},
      {"smiles": "O=c1cc(CSc2ccc(Cl)cc2)occ1O", "growth inhibition": "11.9% (inactive)"},
      {"smiles": "COc1cc(NCCCCCNC2CCCCC2)c2ncccc2c1", "growth inhibition": "83.6% (active)"},
      {"smiles": "CC(=O)OCc1ccc([N+](=O)[O-])o1", "growth inhibition": "98.9% (active)"},
      {"smiles": "O=C(O)Cc1cccc2cc3c(ccc4ccccc43)cc12", "growth inhibition": "93.3% (active)"},
      {"smiles": "Cc1cccc(N2C(=O)c3ccccc3C2(c2ccccc2)N2CCCCC2)c1", "note": "(stereo not given)", "growth inhibition": "50.3% (inactive)"},
      {"smiles": "O=C(/C=C/c1ccccc1)CCN1CCOCC1", "growth inhibition": "88.8% (active)"},
      {"smiles": "C=CCCCCCCCCC(=O)CCCCCCCCC=C", "growth inhibition": "14% (inactive)"},
      {"smiles": "Cc1ccc(O)c(C(C)c2ccccc2)c1", "note": "(stereo not given)", "growth inhibition": "98.8% (active)"},
      {"smiles": "COC(=O)c1nc(N)nc(C(=O)OC)c1C(=O)c1ccccc1", "growth inhibition": "-24.6% (inactive)"},
      {"smiles": "Cc1ccc(S(=O)(=O)Oc2ccc(C(C)(C)C)cc2Cl)cc1", "growth inhibition": "11.4% (inactive)"},
      {"smiles": "CCCCCCCCCCCCCCC[N+]1(CC)CCCCC1", "growth inhibition": "90.5% (active)"},
      {"smiles": "CC12CCC(=O)C=C1C=CC1C2CCC2(C)C1CCC21CCC(=O)O1", "note": "(stereo not given)", "growth inhibition": "66.7% (inactive)"},
      {"smiles": "CC(C)N(C(=O)C12C3C4C1C1C2C3C41I)C(C)C", "note": "(stereo not given)", "growth inhibition": "61% (inactive)"}
    ]},
    {"test": "NCI Yeast Anticancer Drug Screen. Data for the mlh1 rad18 strain (AID 175)", "details": "S. cerevisiae mlh1 rad18 strain growth inhibition; at 5.0 µM (retest, dose inferred, filed as 0.5); stronger effect = higher value", "method_in_brief": "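Steps: expose repair-defective yeast to compound; measure growth; express inhibition against vehicle-treated controls.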", "values": [
      {"smiles": "CCOP(=O)(OCC)/C(C#N)=C/c1ccc(Oc2ccccc2)cc1", "growth inhibition": "1% (inactive)"},
      {"smiles": "CC(=O)Nc1ccc(S(=O)(=O)/N=C2\\C=CC(=O)c3ccccc32)cc1", "growth inhibition": "5% (inactive)"},
      {"smiles": "CCCC#CCCOC(=O)c1cc([N+](=O)[O-])cc([N+](=O)[O-])c1", "growth inhibition": "5% (inactive)"},
      {"smiles": "COc1cccc2c1OC(c1ccc(Cl)cc1)C([N+](=O)[O-])=C2", "note": "(stereo not given)", "growth inhibition": "96% (active)"},
      {"smiles": "c1ccc(-n2c3ccccc3c3ccccc32)cc1", "growth inhibition": "-1% (inactive)"},
      {"smiles": "CCOC(=O)C(NC(C)=O)[CH](c1ccccc1)[Sn]([c]1ccccc1)([c]1ccccc1)[c]1ccccc1", "note": "(stereo not given)", "growth inhibition": "2% (inactive)"},
      {"smiles": "C/C(CCn1[nH]c(=O)ccc1=O)=N\\Nc1ccc([N+](=O)[O-])cc1[N+](=O)[O-]", "growth inhibition": "45% (inactive)"},
      {"smiles": "N#CC(O)C(Br)(Br)Br", "note": "(stereo not given)", "growth inhibition": "1% (inactive)"},
      {"smiles": "COc1ccc(N)c([N+](=O)[O-])c1", "growth inhibition": "-4% (inactive)"},
      {"smiles": "CC(C)O[C@H]1N(C2CC(N=[N+]=[N-])C(CO)O2)C(=O)NC(=O)[C@]1(C)Br", "note": "(stereo not given in full)", "growth inhibition": "-4% (inactive)"},
      {"smiles": "COc1ccc(C(=O)C2C(=O)C(=O)OC2C2OC(=O)C(=O)C2C(=O)c2ccc(OC)cc2)cc1", "note": "(stereo not given)", "growth inhibition": "0% (inactive)"},
      {"smiles": "O=[N+]([O-])c1c(Cl)c(Cl)c(O)c(Cl)c1Cl", "growth inhibition": "32% (inactive)"},
      {"smiles": "Cc1ccc(C)c(NC(=O)CCC(=O)CC(=O)c2ccncc2)c1", "growth inhibition": "0% (inactive)"},
      {"smiles": "CC(C)CCCC(C)C1CCC2C3CC=C4CC(OC(=O)Nc5ccc(S(=O)(=O)c6ccc(F)cc6)cc5)CCC4(C)C3CCC12C", "note": "(stereo not given)", "growth inhibition": "4% (inactive)"},
      {"smiles": "COc1ccc(/C=C(/NC(=O)c2ccccc2)C(=O)Nc2ccccc2)cc1OC", "growth inhibition": "-4% (inactive)"},
      {"smiles": "C=C(Br)CN(CC(=C)Br)C(C)=O", "growth inhibition": "22% (inactive)"},
      {"smiles": "CCN(C(C)=O)c1ccc2c(c1)Cc1ccccc1-2", "growth inhibition": "-10% (inactive)"},
      {"smiles": "NN(c1ccccc1)c1cccc2ccccc12", "growth inhibition": "1% (inactive)"},
      {"smiles": "C#CCN1CCN(C(=S)N/N=C(\\C)c2ccccn2)CC1", "growth inhibition": "52% (inactive)"},
      {"smiles": "CC(C)OC(=O)C1C=CCc2c(O)ccc(O)c21", "note": "(stereo not given)", "growth inhibition": "11% (inactive)"},
      {"smiles": "CC(=O)C1C(=O)C=C(C)OC1=O", "note": "(stereo not given)", "growth inhibition": "4% (inactive)"},
      {"smiles": "CCOC(=O)c1[nH]n(-c2ccccc2)c(=O)c1/C=N/C(=S)N=Nc1c(O)[nH]c2ccccc12", "growth inhibition": "-1% (inactive)"},
      {"smiles": "N#Cc1c(Cl)nnc(-c2ccccc2)c1-c1ccccc1", "growth inhibition": "4% (inactive)"},
      {"smiles": "CC(=O)Oc1c(O)c2ccccc2c2ccccc12", "growth inhibition": "-4% (inactive)"},
      {"smiles": "Cc1cccnc1NC(=S)Nc1ccccc1Cl", "growth inhibition": "28% (inactive)"},
      {"smiles": "CCOC(=O)/C(=C\\c1cccc(OC)c1)C(C)=O", "growth inhibition": "-16% (inactive)"},
      {"smiles": "c1ccc(C(c2ccccc2)c2ccc3ccccc3n2)cc1", "growth inhibition": "-3% (inactive)"},
      {"smiles": "O=c1cc(CSc2ccc(Cl)cc2)occ1O", "growth inhibition": "2% (inactive)"},
      {"smiles": "COc1cc(NCCCCCNC2CCCCC2)c2ncccc2c1", "growth inhibition": "-18% (inactive)"},
      {"smiles": "CC(=O)OCc1ccc([N+](=O)[O-])o1", "growth inhibition": "1% (inactive)"},
      {"smiles": "O=C(O)Cc1cccc2cc3c(ccc4ccccc43)cc12", "growth inhibition": "8% (inactive)"},
      {"smiles": "Cc1cccc(N2C(=O)c3ccccc3C2(c2ccccc2)N2CCCCC2)c1", "note": "(stereo not given)", "growth inhibition": "-2% (inactive)"},
      {"smiles": "O=C(/C=C/c1ccccc1)CCN1CCOCC1", "growth inhibition": "32% (inactive)"},
      {"smiles": "C=CCCCCCCCCC(=O)CCCCCCCCC=C", "growth inhibition": "-4% (inactive)"},
      {"smiles": "Cc1ccc(O)c(C(C)c2ccccc2)c1", "note": "(stereo not given)", "growth inhibition": "2% (inactive)"},
      {"smiles": "COC(=O)c1nc(N)nc(C(=O)OC)c1C(=O)c1ccccc1", "growth inhibition": "-2% (inactive)"},
      {"smiles": "Cc1ccc(S(=O)(=O)Oc2ccc(C(C)(C)C)cc2Cl)cc1", "growth inhibition": "20% (inactive)"},
      {"smiles": "CCCCCCCCCCCCCCC[N+]1(CC)CCCCC1", "growth inhibition": "98% (active)"},
      {"smiles": "CC12CCC(=O)C=C1C=CC1C2CCC2(C)C1CCC21CCC(=O)O1", "note": "(stereo not given)", "growth inhibition": "7% (inactive)"},
      {"smiles": "CC(C)N(C(=O)C12C3C4C1C1C2C3C41I)C(C)C", "note": "(stereo not given)", "growth inhibition": "-34% (inactive)"}
    ]}
  ]
}
